Data from PubChem BioAssay (Tox21).
Inconclusive results are not listed. A call without a number means that no potency is given here. Activity calls are given as the source filed them. Unless noted, calls follow the shape of the dose curve; as a rule, active = well fitted curve in the direction sought with a large enough effect in the repeat runs; inconclusive = weak or mixed curves; inactive = no such curve, though single readings can be large; an effect the other way counts as inactive or inconclusive.

What was measured:
[1] = molecular target: Thyrotropin receptor (Homo sapiens) (UniProt P16473); assay: qHTS assay to identify small molecule agonists of the thyroid stimulating hormone receptor (TSHR) signaling pathway (AID 1224843; calls by dose curve; also: nearly all actives have a fitted effect of over 45% in size)
Thyrotropin receptor (Homo sapiens), sequence (P16473 whole entry, looked up): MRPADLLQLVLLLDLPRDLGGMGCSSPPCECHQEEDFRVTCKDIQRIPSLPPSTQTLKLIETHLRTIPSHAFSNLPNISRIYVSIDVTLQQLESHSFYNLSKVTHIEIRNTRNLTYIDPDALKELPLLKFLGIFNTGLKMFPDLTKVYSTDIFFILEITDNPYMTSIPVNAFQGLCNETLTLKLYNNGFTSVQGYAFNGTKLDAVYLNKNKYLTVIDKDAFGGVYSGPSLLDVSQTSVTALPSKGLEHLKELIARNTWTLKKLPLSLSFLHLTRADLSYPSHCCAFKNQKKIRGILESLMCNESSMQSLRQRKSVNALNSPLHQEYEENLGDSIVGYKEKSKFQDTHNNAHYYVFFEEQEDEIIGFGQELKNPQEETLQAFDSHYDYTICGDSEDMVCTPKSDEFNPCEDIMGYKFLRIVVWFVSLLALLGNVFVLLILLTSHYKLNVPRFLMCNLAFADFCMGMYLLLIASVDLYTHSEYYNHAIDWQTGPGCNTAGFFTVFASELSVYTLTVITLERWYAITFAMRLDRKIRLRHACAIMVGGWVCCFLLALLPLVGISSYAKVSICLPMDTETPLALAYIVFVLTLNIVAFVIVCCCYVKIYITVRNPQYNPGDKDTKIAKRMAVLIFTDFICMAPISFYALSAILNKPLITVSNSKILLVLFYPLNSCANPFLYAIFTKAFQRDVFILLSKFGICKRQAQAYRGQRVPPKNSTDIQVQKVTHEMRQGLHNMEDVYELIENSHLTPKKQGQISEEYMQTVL
How it was run: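 TSHR-expressing HEK293 cells (800 per well) were exposed to compounds for 30 min at room temperature. cAMP was then detected by HTRF competition with cAMP-d2 and anti-cAMP cryptate, read after 1 h at room temperature. Fifteen concentrations, triplicate.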

[2] = qHTS assay to identify small molecule agonists of the hypoxia (HIF-1) signaling pathway - cell viability counter screen (AID 1224844; calls by dose curve; also: nearly all actives have a fitted effect of over 50% in size; also: potency is read from the fitted curve at half-maximal effect)
How it was run: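 Tox21 10K compounds were added to HRE-bla ME-180 cells (0.5% dialyzed FBS) and incubated 17 hrs at 37C; ATP-based CellTiter-Glo luminescence then reported cell viability in the same wells.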

[3] = qHTS assay to identify small molecule agonists of H2AX (AID 1224845; active = well fitted activation curve with a large enough effect in the signal ratio in the repeat runs, not every such curve was filed as active; the % refers to the signal ratio)
How it was run: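 Wild-type CHO-K1 cells plated overnight, then exposed 3 hr at 37C to compounds at 15 concentrations (0.76% DMSO). Lysed, then HTRF anti-pH2AX(S139)-cryptate/anti-H2AX-d2 detection after 24 hr at room temperature; emissions 665 and 620 nm.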

[4] = qHTS assay to identify small molecule agonists of the hypoxia (HIF-1) signaling pathway (AID 1224846; active = well fitted activation curve with a large enough effect in the signal ratio in the repeat runs, not every such curve was filed as active; the % refers to the signal ratio)
How it was run: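 Steps: seed ME-180 HRE-bla cells (2,000/well, 0.5% dialyzed FBS); incubate 5 hrs at 37C; pin-transfer compounds or DMSO; incubate 17 hrs; add LiveBLAzer B/G substrate CCF4-AM; measure reporter activation by FRET.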

[5] = qHTS assay to identify small molecule agonists of H2AX - cell viability counter screen (AID 1224847; calls by dose curve; also: top concentration of the series differs between compounds; nearly all actives have a fitted effect of over 30% in size)
How it was run: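 For this counter screen, overnight-attached CHO-K1 cells received test compounds (15 concentrations, 0.76% DMSO final); 3 hr later at 37C, CellTiter-Glo reagent was added and luminescence recorded after 30 min at room temperature.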

[6] = qHTS assay to identify small molecule antagonists of the estrogen related receptor (ERR) signaling pathway from Tox21 library (AID 1224848); also: nearly all actives have a fitted effect of over 50% in size; also: potency is read from the fitted curve at half-maximal effect
How it was run: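 Cells: ERR line, 2,000/well; 6 h preincubation 37 C/5% CO2. Cpd in DMSO via pin tool; 18 h, 37 C. ONE-Glo, 30 min RT, luminescence.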

[7] = qHTS RealTime-Glo MT Cell Viability Assay in HepG2 cells - 24 hour (AID 1224867); also: nearly all actives have a fitted effect of over 50% in size
How it was run: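 Cell number in HepG2 cultures estimated from NanoLuc luminescence generated by metabolic reduction of a prosubstrate by living cells. The homogeneous, nonlytic format allowed repeated reads at 0, 8, 16, 24, 32 and 40 h of compound exposure.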

[8] = qHTS RealTime-Glo MT Cell Viability Assay in HEK293 cells - 32 hour (AID 1224868); also: top concentration of the series differs between compounds; nearly all actives have a fitted effect of over 50% in size
How it was run: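 Homogeneous bioluminescent viability format in HEK293 cells (600 cells/well). Following 5 h at 37 C/5% CO2, 23 nL compound was pintooled; the signal was measured repeatedly during 40 h incubation.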

[9] = A CellTox Green Cytotoxicity Assay to monitor cytotoxicity in HEK293 cells - 0 hour (AID 1224869); also: nearly all actives have a fitted effect of over 50% in size
How it was run: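 Cytotoxicity was tracked continuously in HEK293 cells by a DNA-binding dye excluded from viable cells. Compounds were transferred in DMSO 5 h after seeding; fluorescence was recorded at intervals up to 40 h.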

Structure (SMILES)	Potency [1]	Potency [2]	Potency [3]	outcome [4]	Potency [5]	Potency [6]	Potency [7]	Potency [8]	Potency [9]
CC(C)(CO)COC(=O)C(C)(C)CO	inactive	inactive	inactive	inactive	inactive	inactive	inactive	inactive	inactive
CC[Si](OC(C)=O)(OC(C)=O)OC(C)=O	inactive	inactive	inactive	inactive	inactive		inactive	inactive	inactive
CCOC(=O)/C=C\C(=O)OCC	inactive	inactive	inactive		inactive	inactive	inactive	inactive	inactive
Nc1cc(-c2ccncc2)c[nH]c1=O	inactive	inactive	inactive		inactive	inactive	inactive	inactive	inactive
Oc1ccc2ccccc2c1	inactive	35.5 µM (active)	inactive		inactive		inactive	inactive	inactive
CCCCCC/C=C/CCCCCCCC(=O)O	inactive	inactive	inactive		inactive		inactive	inactive	inactive
OC1CCCC1	inactive	inactive	inactive		inactive	inactive	inactive	inactive	inactive
CS(=O)(=O)Nc1ccc([N+](=O)[O-])cc1Oc1ccccc1	inactive	inactive	inactive		inactive	38.6 µM (active)	inactive	inactive	inactive
CCCCCCCCC	inactive	inactive	inactive		inactive		inactive	inactive	inactive
NCc1cccc(CN)c1	inactive	inactive	inactive		inactive		inactive	inactive	inactive
CCCCCCCCCC(=O)O	inactive	inactive	inactive		inactive	inactive	inactive	inactive	inactive
NC(=O)NNc1ccccc1	inactive	inactive	inactive		inactive		inactive	inactive	inactive
CN(C)c1cccc(O)c1	inactive	inactive	inactive		inactive		inactive	inactive	inactive
O=c1c(-c2ccc(O)cc2)coc2cc(O)ccc12	inactive	inactive	inactive		inactive	inactive	inactive		inactive
